# Experimental data reported in PubChem BioAssay (Tox21).
# Inconclusive results are not listed. Where a call stands in place of a potency, no number is given. Activity calls are given as the source filed them. Unless noted, calls follow the shape of the dose curve; as a rule, active = well fitted curve in the direction sought with a large enough effect in the repeat runs; inconclusive = weak or mixed curves; inactive = no such curve, though single readings can be large; an effect the other way counts as inactive or inconclusive.
# Molecular target: Androgen receptor (Homo sapiens) (UniProt P10275)
# Test: qHTS assay to identify small molecule antagonists of the androgen receptor (AR) signaling pathway (AID 743035; active = well fitted inhibition curve with a large enough effect in the signal ratio in the repeat runs, not every such curve was filed as active; the % refers to the signal ratio; also: potency is read from the fitted curve at half-maximal effect)
# Conditions: HEK293 AR-UAS-bla, R1881-stimulated, beta-lactamase FRET, 16 h; series mostly up to 58.5 µM
# Method in brief: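 Steps: seed AR-UAS-bla GripTite HEK293 cells, incubate 4 h at 37C; pin in test compound, then add agonist R1881; incubate 16 h at 37C; add LiveBLAzer B/G FRET substrate, 2 h at room temperature; read fluorescence.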
# Androgen receptor (Homo sapiens), sequence (P10275 whole entry, looked up): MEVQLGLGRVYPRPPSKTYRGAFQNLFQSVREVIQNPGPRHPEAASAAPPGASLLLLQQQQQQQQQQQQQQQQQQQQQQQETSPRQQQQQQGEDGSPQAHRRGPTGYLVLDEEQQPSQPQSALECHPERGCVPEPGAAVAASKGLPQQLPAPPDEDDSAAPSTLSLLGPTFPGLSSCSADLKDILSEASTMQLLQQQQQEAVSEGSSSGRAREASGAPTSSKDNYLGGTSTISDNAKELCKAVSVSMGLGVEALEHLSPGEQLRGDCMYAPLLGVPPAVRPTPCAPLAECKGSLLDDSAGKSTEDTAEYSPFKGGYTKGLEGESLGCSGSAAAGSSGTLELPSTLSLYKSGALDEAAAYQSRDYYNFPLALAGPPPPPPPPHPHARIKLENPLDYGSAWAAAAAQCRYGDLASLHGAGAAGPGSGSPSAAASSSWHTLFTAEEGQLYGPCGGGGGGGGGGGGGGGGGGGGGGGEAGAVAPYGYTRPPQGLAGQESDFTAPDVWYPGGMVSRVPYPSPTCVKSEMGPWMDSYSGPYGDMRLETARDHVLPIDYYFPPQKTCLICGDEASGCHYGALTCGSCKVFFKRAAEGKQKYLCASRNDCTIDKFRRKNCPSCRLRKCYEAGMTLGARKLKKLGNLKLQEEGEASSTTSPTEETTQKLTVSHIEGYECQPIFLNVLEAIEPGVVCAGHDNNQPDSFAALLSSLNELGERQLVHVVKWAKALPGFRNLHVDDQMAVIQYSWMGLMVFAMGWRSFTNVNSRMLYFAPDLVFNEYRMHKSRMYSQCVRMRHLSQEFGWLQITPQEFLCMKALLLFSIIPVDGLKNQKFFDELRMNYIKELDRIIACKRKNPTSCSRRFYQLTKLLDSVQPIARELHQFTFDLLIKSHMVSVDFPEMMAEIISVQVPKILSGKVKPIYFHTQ
row,SMILES,Potency
1,O=C(O)COC(=O)Cc1ccccc1Nc1c(Cl)cccc1Cl,inactive
2,Cc1cc(C)c(S(=O)(=O)O)cc1N=Nc1cc(S(=O)(=O)O)c2ccccc2c1O,inactive
3,CCOc1nc2cccc(C(=O)O)c2n1Cc1ccc(-c2ccccc2-c2nn[nH]n2)cc1,inactive
4,NC(N)=NN=C(/C=C/c1ccc([N+](=O)[O-])o1)/C=C/c1ccc([N+](=O)[O-])o1,5.35 µM (active)
5,CC(C)(C)c1cc(O)c(C(C)(C)C)cc1O,43.6 µM (active)
6,N[C@H]1C(O)O[C@H](CO)[C@H](O)[C@@H]1O (stereo partly drawn),inactive
7,CCCCCC/C=C/C=O,inactive
8,NC(=S)N/N=C/c1cccnc1,inactive

# Molecular target: Androgen receptor (Homo sapiens) (UniProt P10275)
# Test: qHTS assay to identify small molecule agonists of the androgen receptor (AR) signaling pathway (AID 743036; active = well fitted activation curve with a large enough effect in the signal ratio in the repeat runs, with a control signal flat, not every such curve was filed as active; the % refers to the signal ratio)
# Conditions: HEK293 AR-UAS-bla GripTite, beta-lactamase FRET ratio, 16 h; series mostly up to 62.4 µM
# Method in brief: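 Agonist activity was scored by beta-lactamase reporter fluorescence in stably transfected HEK293 cells exposed to compounds for 16 h at 37C and 5% CO2. Substrate loading took 2 h at room temperature.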
row,SMILES,outcome
1,O=C(O)COC(=O)Cc1ccccc1Nc1c(Cl)cccc1Cl,inactive
2,Cc1cc(C)c(S(=O)(=O)O)cc1N=Nc1cc(S(=O)(=O)O)c2ccccc2c1O,inactive
3,c1ccc(OCc2ccc(CCCN3CCOCC3)cc2)cc1,inactive
4,CCOc1nc2cccc(C(=O)O)c2n1Cc1ccc(-c2ccccc2-c2nn[nH]n2)cc1,inactive
5,CC(C)(C)c1cc(O)c(C(C)(C)C)cc1O,inactive
6,N[C@H]1C(O)O[C@H](CO)[C@H](O)[C@@H]1O (stereo partly drawn),inactive
7,NC(=S)N/N=C/c1cccnc1,inactive

# Molecular target: Androgen receptor (Homo sapiens) (UniProt P10275)
# Test: qHTS assay to identify small molecule agonists of the androgen receptor (AR) signaling pathway using the MDA cell line (AID 743040; also: nearly all actives have a fitted effect of over 20% in size)
# Conditions: MDA-kb2 AR-luc cells, MMTV luciferase, 16 h; series mostly up to 70.3 µM
# Method in brief: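 Luciferase agonist assay: 16 h compound exposure at 37C without CO2 in MDA-kb2 AR-luc cells, whose MMTV promoter responds to both AR and GR. Luminescence measured after 30 min room-temperature incubation with ONE-Glo.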
row,SMILES,Potency
1,O=C(O)COC(=O)Cc1ccccc1Nc1c(Cl)cccc1Cl,inactive
2,Cc1cc(C)c(S(=O)(=O)O)cc1N=Nc1cc(S(=O)(=O)O)c2ccccc2c1O,inactive
3,c1ccc(OCc2ccc(CCCN3CCOCC3)cc2)cc1,inactive
4,CCOc1nc2cccc(C(=O)O)c2n1Cc1ccc(-c2ccccc2-c2nn[nH]n2)cc1,inactive
5,NC(N)=NN=C(/C=C/c1ccc([N+](=O)[O-])o1)/C=C/c1ccc([N+](=O)[O-])o1,inactive
6,CC(C)(C)c1cc(O)c(C(C)(C)C)cc1O,inactive
7,N[C@H]1C(O)O[C@H](CO)[C@H](O)[C@@H]1O (stereo partly drawn),inactive
8,NC(=S)N/N=C/c1cccnc1,inactive

# System: not listed separately
# Test: qHTS assay to identify small molecule antagonists of the androgen receptor (AR) signaling pathway using the MDA cell line - cell viability counter screen (AID 743041; also: nearly all actives have a fitted effect of over 45% in size; also: potency is read from the fitted curve at half-maximal effect)
# Conditions: MDA-kb2 viability, CellTiter-Fluor, 16 h, cells co-treated with R1881 androgen agonist; series mostly up to 70.3 µM
# Method in brief: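 Viability read by CellTiter-Fluor fluorescence in the same wells as the antagonist screen, added after 15.5 h of a 16 h, 37C exposure. Human breast carcinoma MDA-kb2 AR-luc cells, compounds co-dosed with agonist R1881.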
row,SMILES,Potency
1,OCCC1CCCCN1 (stereo not drawn),inactive
2,Oc1ccc(Sc2ccc(O)cc2)cc1,inactive
3,CCCC[C@H]1CN(CC2CCOCC2)C(=O)OC12CCN(C1(C)CCN(C(=O)c3c(C)ncnc3C)CC1)CC2,inactive
4,O=C(O)COC(=O)Cc1ccccc1Nc1c(Cl)cccc1Cl,inactive
5,Cc1cc(C)c(S(=O)(=O)O)cc1N=Nc1cc(S(=O)(=O)O)c2ccccc2c1O,30.6 µM (active)
6,CN1CCC(OC(c2ccccc2)c2ccccc2)CC1,inactive
7,N#Cc1c(F)cccc1F,inactive
8,CCOc1nc2cccc(C(=O)O)c2n1Cc1ccc(-c2ccccc2-c2nn[nH]n2)cc1,inactive
9,NC(N)=NN=C(/C=C/c1ccc([N+](=O)[O-])o1)/C=C/c1ccc([N+](=O)[O-])o1,23.7 µM (active)
10,Cc1ccccn1,inactive
11,NC1CCN(c2nc3c(cc2F)c(=O)c(C(=O)O)cn3-c2ccc(F)cc2F)C1 (stereo not drawn),inactive
12,CCCCCCOC(=O)CCC,inactive
13,COc1cc(C(C)(C)C)c(O)c(C(C)(C)C)c1,inactive
14,CC(C)c1cccc(C(C)C)c1NC(=O)NS(=O)(=O)c1cc(C(C)(C)O)co1,inactive
15,O=C(O)C(c1ccc(Cl)cc1)c1ccc(Cl)cc1,inactive
16,COCCCCCCCCOCCC[Si](C)(O[Si](C)(C)C)O[Si](C)(C)C,21.7 µM (active)
17,O=C(/C=C/c1ccc(O)c(O)c1)O[C@@H]1C[C@](O)(C(=O)O)C[C@@H](O)[C@H]1O,inactive
18,O=C1[C@H](CC[C@H](O)c2ccc(F)cc2)[C@@H](c2ccc(O)cc2)N1c1ccc(F)cc1,inactive

row,SMILES,Potency
1,NC[C@H]1O[C@H](O[C@H]2[C@H](O)[C@@H](O[C@H]3O[C@H](CO)[C@@H](O)[C@H](N)[C@H]3O)[C@H](N)C[C@@H]2N)[C@H](O)[C@@H](O)[C@@H]1O,inactive
2,CC(C)(C)c1cc(O)c(C(C)(C)C)cc1O,inactive
3,CCOC(=O)[C@H](CCc1ccccc1)N[C@H]1CCc2ccccc2N(CC(=O)O)C1=O,inactive
4,C=C(C)C(=O)OCCN(C)C,inactive
5,S=C(S)NCCNC(=S)S,inactive
6,Cc1ccc(C(C)c2ccc(C)c(C)c2)cc1C,inactive
7,CCCCOC(=O)/C=C\C(=O)OCCCC,inactive
8,CC(C)(C)C1CCCCC1O (stereo not drawn),inactive
9,O=C(O)Cc1cc(I)c(Oc2ccc(O)c(I)c2)c(I)c1,inactive
10,N[C@H]1C(O)O[C@H](CO)[C@H](O)[C@@H]1O (stereo partly drawn),inactive
11,CC1CCc2cc(F)cc3c(=O)c(C(=O)O)cn1c23 (stereo not drawn),inactive
12,CN(c1nccc(=O)[nH]1)C1CCN(c2nc3ccccc3n2Cc2ccc(F)cc2)CC1,inactive
13,Cc1cccc(C(C)(C)C)c1O,inactive
14,C=Cc1c(C)c2cc3[nH]c(cc4nc(cc5nc(cc1[nH]2)C(C)=C5CCC(=O)O)C(CCC(=O)O)=C4C)c(C)c3C=C,inactive
15,NC(=S)N/N=C/c1cccnc1,inactive
16,Nc1nc(N)c2nc(CNc3ccc(C(=O)N[C@@H](CCC(=O)O)C(=O)O)cc3)cnc2n1,inactive
17,CCOc1cc(OCC)c(C(=O)CCC(=O)O)cc1OCC,inactive
